From PubChem BioAssay (NCATS)
Inconclusive results are not listed. Calls of active or inactive are those of the source. Unless noted, calls follow the shape of the dose curve; as a rule, active = well fitted curve in either direction with a large enough effect (not every such curve was filed as active); inconclusive = small, poorly fitted or top-dose-only effect, or another doubt; inactive = flat fitted curve, though single readings scatter.

Key:
[1] = tested on: HIV-1 nucleocapsid protein NCp7 (binding to TG oligonucleotide); test: HIV Nucleocapsid (AID 346; call rule not given here;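 also: potency is read from the fitted curve at half-maximal effect; potency is for inhibitors that block NC binding and lower polarization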); conditions: HIV-1 NC / fluorescein-TGTGTGTG probe, fluorescence polarization
Method in brief: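 10 nM TG4xF probe with 100 nM nucleocapsid protein in high-salt Hepes pH 7.5 (250mM NaCl) containing 1uM ZnCl2 and reducing agents. Compound inhibition of binding was read as fluorescein polarization after 1 hr at room temperature.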

[2] = biological target: Lysosomal acid glucosylceramidase (Homo sapiens) (UniProt P04062); test: Glucocerebrosidase-p2 (AID 348; in the data active = potency below about 10 µM; also: potency is read from the fitted curve at half-maximal effect); conditions: purified GBA, blue fluorogenic substrate, 40 min
Chain of Lysosomal acid glucosylceramidase (Homo sapiens) (P04062 whole entry, looked up): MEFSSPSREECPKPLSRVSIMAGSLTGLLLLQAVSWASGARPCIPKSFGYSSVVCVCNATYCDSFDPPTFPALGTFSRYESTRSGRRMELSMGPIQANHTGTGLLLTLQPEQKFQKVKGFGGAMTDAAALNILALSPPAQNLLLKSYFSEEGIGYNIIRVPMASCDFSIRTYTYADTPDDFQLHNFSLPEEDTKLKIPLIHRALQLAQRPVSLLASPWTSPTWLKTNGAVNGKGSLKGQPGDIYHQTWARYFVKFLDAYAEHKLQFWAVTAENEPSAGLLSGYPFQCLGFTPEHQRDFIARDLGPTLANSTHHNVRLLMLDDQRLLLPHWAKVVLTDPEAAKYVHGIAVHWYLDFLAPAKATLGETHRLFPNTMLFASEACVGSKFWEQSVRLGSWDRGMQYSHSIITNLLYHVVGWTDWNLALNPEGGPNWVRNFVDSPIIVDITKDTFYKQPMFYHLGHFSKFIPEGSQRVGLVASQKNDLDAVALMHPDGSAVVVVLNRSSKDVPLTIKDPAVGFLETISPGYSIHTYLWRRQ
Method in brief: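 Normal human glucocerebrosidase (0.2 nM) with blue fluorogenic substrate (80 uM final) in citrate/phosphate pH 5.9 with 10mM sodium taurocholate, 0.01% tween-20; 40 min RT, NaOH/glycine stop; fluorescence Ex 365/Em 440; AC50 from a titration from 0.6 nM upwards.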

[3] = AP1 Signaling Pathway (AID 357);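 also: ME-180 reporter cells stimulated with EGF at its EC50 level; % is scaled to controls: 0 for no effect and ±100 for the full control effect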
Method in brief: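 Modulation of EGF-driven AP-1 transcription was assessed with a beta-lactamase reporter in ME-180 cells. Compound and EC50 EGF were co-incubated 5 hours at 37 °C before 2.5-hour CCF4 loading at room temperature and dual-emission reading.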

[4] = NFAT Signaling Pathway (AID 444); conditions: Jurkat NFAT-bla M1, carbachol, beta-lactamase ratio, 5 h; at 7.69 µM (top of the series);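 also: carbachol stimulus at about its EC50 of 1 µM final; % is scaled to controls: 0 for no effect and ±100 for the full control effect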
Method in brief: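 Read-out: CCF4 FRET ratio (460 nm/530 nm) after 1 h RT dye loading, used for %activity and AC50 from titration series. Cells: Jurkat NFAT-β-lactamase/M1 line, treated with compound plus 1 uM carbachol for 5 h, 37 °C.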

[5] = Stat Signaling Pathway (AID 446);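 also: ME-180 cervical cancer cells given 40 pM IL-6 alongside compound; SIE-controlled beta-lactamase reporter measured as 460/530 nm FRET emission ratio; % is scaled to controls: 0 for no effect and ±100 for the full control effect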
Method in brief: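 FRET read-out (405 nm excitation, 460/530 nm emission) of a beta-lactamase reporter under a STAT-inducible element in ME-180 cervical carcinoma cells. Cells with compound receive 40 pM IL-6 for 5 h. Values are normalised to AC90 stimulation and AC90 JAK-inhibitor controls.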

[6] = biological target: Glucocorticoid receptor (Homo sapiens) (UniProt P04150); test: GR-EFC Redistribution (AID 451; calls by dose curve; also: potency is read from the fitted curve at half-maximal effect); conditions: CHO-K1 GR-EFC translocation, beta-gal luminescence, 2 h
Chain of Glucocorticoid receptor (Homo sapiens) (P04150 whole entry, looked up, the tested form may be a part): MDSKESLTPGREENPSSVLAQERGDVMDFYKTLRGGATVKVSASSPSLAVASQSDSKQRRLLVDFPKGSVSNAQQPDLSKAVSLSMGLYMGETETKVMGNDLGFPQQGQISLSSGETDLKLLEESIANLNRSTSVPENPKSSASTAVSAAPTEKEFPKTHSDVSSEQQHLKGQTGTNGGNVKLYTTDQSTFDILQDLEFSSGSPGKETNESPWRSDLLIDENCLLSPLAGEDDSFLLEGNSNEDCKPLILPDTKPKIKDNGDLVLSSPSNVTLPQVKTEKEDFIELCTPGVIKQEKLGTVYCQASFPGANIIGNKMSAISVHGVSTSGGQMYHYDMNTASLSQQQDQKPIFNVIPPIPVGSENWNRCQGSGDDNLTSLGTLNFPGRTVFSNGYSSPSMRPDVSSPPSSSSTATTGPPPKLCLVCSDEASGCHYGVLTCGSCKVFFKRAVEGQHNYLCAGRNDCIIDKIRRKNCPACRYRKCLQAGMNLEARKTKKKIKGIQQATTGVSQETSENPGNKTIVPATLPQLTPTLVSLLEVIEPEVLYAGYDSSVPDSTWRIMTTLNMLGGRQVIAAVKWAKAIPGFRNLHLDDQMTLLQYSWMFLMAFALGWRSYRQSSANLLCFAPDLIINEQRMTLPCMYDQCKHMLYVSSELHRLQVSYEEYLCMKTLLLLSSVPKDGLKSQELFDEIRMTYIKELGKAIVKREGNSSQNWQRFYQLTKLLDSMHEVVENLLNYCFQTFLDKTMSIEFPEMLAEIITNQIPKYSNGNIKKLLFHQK
Method in brief: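 Translocation of GR-ED fusion to nuclear EA restores b-gal, read by luminescence after 1 h room-temperature detection. Engineered CHO-K1 biosensor cells, 1,000/well, exposed 2 h at 37 C to titrations up to 46 uM final.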

[7] = biological target: Mitogen-activated protein kinase 10 (Mus musculus) (UniProt Q61831); test: JNK3 AlphaScreen Assay (AID 530);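 also: kinase came from lysate of stimulated human HepG2 cells; signal reports phosphorylation of biotinylated GST-cJun 1-79 at Ser73 with 10 µM ATP; % is scaled to controls: 0 for no effect and ±100 for the full control effect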
Method in brief: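 qHTS titrations with 15 min compound pre-incubation before adding ATP (10 uM final). Read-out: AlphaScreen of Ser73-phosphorylated biotin-GST-cJun using HepG2 lysate JNK3 activated by IL-1β and TNFα.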

[8] = qHTS Assay for Lipid Storage Modulators (AID 1519; calls by dose curve); conditions: Drosophila S3 cells, BODIPY lipid droplet/cell ratio, laser cytometry, cells loaded with oleic acid; for activity change, negative = inhibition: at 57.5 µM (top of the series)
Method in brief: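 Cells seeded at 5,000 per well were treated with compounds over a concentration series and loaded with oleic acid (400 uM, as added). Lipid droplet fluorescence (488 nm excitation, 500-530 nm channel) was read by laser-scanning cytometry and normalized to 20 uM Triacsin C.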

[9] = biological target: Glucocorticoid receptor (Homo sapiens) (UniProt P04150); test: GR-GFP Redistribution (AID 450;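 active = compounds whose dose series gives a full or clear partial fitted curve of increased nuclear translocation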; also: potency is read from the fitted curve at half-maximal effect); conditions: U2OS GR-GFP nuclear translocation, laser cytometry, 2 h
[10] = biological target: 3',5'-cyclic-AMP phosphodiesterase 4B (Homo sapiens) (UniProt Q07343); test: qHTS Assay for Inhibitors of PDE-IV (AID 607; active = well fitted activation curve with a large enough effect in the main read-out, with a control signal flat, not every such curve was filed as active; also: % of control where 0% means no effect)
Chain of 3',5'-cyclic-AMP phosphodiesterase 4B (Homo sapiens) (Q07343 whole entry, looked up): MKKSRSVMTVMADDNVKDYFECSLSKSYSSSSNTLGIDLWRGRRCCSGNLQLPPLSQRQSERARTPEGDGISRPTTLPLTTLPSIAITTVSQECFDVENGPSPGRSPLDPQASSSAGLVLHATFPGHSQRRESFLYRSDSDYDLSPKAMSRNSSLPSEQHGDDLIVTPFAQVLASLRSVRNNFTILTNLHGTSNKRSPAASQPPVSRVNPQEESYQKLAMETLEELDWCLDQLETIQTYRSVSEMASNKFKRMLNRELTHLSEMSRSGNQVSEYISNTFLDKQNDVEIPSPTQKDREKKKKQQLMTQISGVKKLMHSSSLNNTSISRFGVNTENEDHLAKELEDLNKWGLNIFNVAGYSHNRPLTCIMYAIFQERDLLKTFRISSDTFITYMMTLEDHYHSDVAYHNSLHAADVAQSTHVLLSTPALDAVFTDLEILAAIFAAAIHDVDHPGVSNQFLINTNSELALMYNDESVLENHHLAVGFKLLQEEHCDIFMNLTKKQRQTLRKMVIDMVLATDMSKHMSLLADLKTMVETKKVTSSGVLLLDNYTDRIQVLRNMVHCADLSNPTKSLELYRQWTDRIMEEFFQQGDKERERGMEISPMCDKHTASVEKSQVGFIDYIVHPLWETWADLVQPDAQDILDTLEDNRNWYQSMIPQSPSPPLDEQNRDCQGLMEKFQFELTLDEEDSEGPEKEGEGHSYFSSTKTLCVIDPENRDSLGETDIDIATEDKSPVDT
Method in brief: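 Cell-based read-out of cAMP via a modified cyclic nucleotide-gated channel and membrane potential dye (535/590 nm) in HEK293 cells expressing PDE4 endogenously. Compounds tested up to 22.9 uM final; 100 uM RO 20-1724 reference.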

[11] = Confirmation and Secondary Assay for Modulators of Hemoglobin Beta Chain Splicing at IVS2 654 locus (AID 910; active = well fitted curve in the direction sought with a large enough effect; an effect the other way counts as inactive or inconclusive;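 also: HeLa cells stably carrying EGFP split by mutant beta-globin IVS2-654 intron; % of control where 0% means no effect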)
Method in brief: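 Readout: per-well total peak green fluorescence (488 nm ex, 500–520 nm em) from objects 5–250 µm, reflecting correct splicing of an EGFP-654 reporter. Compounds were applied for 2 days at 37 °C to overnight-plated HeLa EGFP-654 cells; controls were DMSO and 500 nM IVS2-654 PNA.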

[12] = Confirmation and Secondary Assay for Modulators of Hemoglobin Beta Chain Splicing at IVS2 705 locus (AID 930; active = well fitted curve in the direction sought with a large enough effect; an effect the other way counts as inactive or inconclusive;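 also: HeLa cells stably expressing the EGFP-705 splicing reporter; GFP fluorescence per well restored by corrected splicing of the IVS2-705 intron in EGFP; % of control where 0% means no effect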)
Method in brief: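 Read-out: total peak GFP fluorescence per well (488 nm excitation, 500-520 nm emission) by laser-scanning cytometry. Cells: HeLa EGFP-705 splicing reporter, 2 days compound exposure in Optimem/2% FCS.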

[13] = biological target: Cytochrome P450 1A2 (Homo sapiens) (UniProt P05177); test: p450-cyp1a2 (AID 410; calls by dose curve; also: potency is read from the fitted curve at half-maximal effect;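 as to activity change, negative = inhibition: -100% = full effect of reference inhibitor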)
Chain of Cytochrome P450 1A2 (Homo sapiens) (P05177 whole entry, looked up): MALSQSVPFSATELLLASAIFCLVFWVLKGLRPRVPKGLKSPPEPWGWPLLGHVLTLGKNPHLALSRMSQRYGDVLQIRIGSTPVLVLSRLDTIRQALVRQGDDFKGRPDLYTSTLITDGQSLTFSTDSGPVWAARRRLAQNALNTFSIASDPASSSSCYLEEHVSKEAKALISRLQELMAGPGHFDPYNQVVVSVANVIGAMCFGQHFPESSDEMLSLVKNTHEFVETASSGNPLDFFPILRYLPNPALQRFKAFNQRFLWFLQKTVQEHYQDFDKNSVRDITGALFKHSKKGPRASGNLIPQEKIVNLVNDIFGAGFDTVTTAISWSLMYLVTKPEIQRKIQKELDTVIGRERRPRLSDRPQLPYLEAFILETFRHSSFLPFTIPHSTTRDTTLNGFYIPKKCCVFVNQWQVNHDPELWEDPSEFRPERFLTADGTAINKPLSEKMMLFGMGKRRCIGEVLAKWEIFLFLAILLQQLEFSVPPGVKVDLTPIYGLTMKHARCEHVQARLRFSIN
Method in brief: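 Luminescent demethylation readout: Luciferin-ME (100uM, equal to Km) turned over by 20nM CYP1A2 for 60 min at room temperature after NADPH regeneration addition, following 10 min compound preincubation. Normalization used 57 uM furafylline as full inhibition.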

[14] = biological target: Cytochrome P450 2C9 (Homo sapiens) (UniProt P11712); test: qHTS Assay for Inhibitors and Substrates of Cytochrome P450 2C9 (AID 883; active = well fitted curve in the direction sought with a large enough effect; an effect the other way counts as inactive or inconclusive; also: potency is read from the fitted curve at half-maximal effect; nearly all actives have a fitted effect of over 60% in size)
Chain of Cytochrome P450 2C9 (Homo sapiens) (P11712 whole entry, looked up): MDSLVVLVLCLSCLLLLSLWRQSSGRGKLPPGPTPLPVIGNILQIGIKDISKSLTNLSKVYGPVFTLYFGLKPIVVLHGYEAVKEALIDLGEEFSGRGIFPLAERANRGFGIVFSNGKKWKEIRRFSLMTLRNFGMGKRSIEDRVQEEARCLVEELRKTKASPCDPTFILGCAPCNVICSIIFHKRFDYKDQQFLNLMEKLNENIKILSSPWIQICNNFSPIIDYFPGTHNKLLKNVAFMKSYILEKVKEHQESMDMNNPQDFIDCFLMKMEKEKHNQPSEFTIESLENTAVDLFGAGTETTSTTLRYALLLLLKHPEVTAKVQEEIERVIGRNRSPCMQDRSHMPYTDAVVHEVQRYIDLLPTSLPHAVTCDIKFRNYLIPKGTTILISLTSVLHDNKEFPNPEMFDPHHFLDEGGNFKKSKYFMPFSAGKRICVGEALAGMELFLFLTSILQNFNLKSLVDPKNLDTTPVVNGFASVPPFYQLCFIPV
Method in brief: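 Inhibition of CYP2C9 is scored as loss of luminescence, with 57uM sulphaphenazole defining 100% inhibition. Substrate Luciferin-H is used at 100uM, equal to its KM; enzyme at 10nM in 25mM KPO4, 60 min at 37C with NADPH regeneration.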

[15] = biological target: Cytochrome P450 3A4 (Homo sapiens) (UniProt P08684); test: qHTS Assay for Activators of Cytochrome P450 3A4 (AID 885; active = well fitted curve in the direction sought with a large enough effect; an effect the other way counts as inactive or inconclusive; also: nearly all actives have a fitted effect of over 65% in size)
Chain of Cytochrome P450 3A4 (Homo sapiens) (P08684 whole entry, looked up): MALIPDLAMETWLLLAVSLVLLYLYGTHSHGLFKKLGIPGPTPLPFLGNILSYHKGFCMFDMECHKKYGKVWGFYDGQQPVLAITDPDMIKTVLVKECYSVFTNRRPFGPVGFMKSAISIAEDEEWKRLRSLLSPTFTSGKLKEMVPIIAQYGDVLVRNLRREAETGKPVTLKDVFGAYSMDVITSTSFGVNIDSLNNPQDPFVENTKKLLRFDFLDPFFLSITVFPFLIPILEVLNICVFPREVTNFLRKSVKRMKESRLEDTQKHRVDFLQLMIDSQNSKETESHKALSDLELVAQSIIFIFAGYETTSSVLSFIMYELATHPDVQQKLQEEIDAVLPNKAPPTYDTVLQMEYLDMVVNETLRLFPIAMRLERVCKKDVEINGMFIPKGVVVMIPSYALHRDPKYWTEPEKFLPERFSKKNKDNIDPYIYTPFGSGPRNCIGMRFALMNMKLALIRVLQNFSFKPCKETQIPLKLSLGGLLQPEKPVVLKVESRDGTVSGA
Method in brief: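 Luminescent readout of luciferin formed from 25 uM Luciferin-PPXE (KM level) by 20 nM CYP3A4 in 200 mM KPO4, with 60 min NADPH-driven reaction at room temperature after 10 min compound exposure. Ketoconazole (57 uM) defined 100% inhibition.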

[16] = biological target: Cytochrome P450 2C19 (Homo sapiens) (UniProt P33261); test: qHTS Assay for Inhibitors and Substrates of Cytochrome P450 2C19 (AID 899; active = well fitted curve in the direction sought with a large enough effect; an effect the other way counts as inactive or inconclusive; also: potency is read from the fitted curve at half-maximal effect; nearly all actives have a fitted effect of over 60% in size)
Chain of Cytochrome P450 2C19 (Homo sapiens) (P33261 whole entry, looked up): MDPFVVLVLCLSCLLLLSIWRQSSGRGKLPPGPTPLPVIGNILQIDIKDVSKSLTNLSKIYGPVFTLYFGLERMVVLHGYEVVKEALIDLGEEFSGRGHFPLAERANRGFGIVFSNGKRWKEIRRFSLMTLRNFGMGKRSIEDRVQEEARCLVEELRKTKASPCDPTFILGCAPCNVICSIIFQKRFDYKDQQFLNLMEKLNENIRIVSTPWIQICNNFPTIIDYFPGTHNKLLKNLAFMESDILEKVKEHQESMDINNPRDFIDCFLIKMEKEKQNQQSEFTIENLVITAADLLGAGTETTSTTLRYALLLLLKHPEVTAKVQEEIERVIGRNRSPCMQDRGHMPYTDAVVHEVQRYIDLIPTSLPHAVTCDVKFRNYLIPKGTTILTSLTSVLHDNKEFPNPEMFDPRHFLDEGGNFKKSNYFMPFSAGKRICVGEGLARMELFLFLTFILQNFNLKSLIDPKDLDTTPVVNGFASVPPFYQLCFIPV
Method in brief: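 5nM enzyme + 10uM Luciferin-H EGE (=KM), 50mM KPO4; cpd pin-transferred, 10 min 37C; NADPH regen, 60 min 37C; stopped w/ luciferin detection reagent, 20 min; luminescence. Normalized to 57uM ketoconazole (AC100).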

[17] = biological target: Cytochrome P450 3A4 (Homo sapiens) (UniProt P08684); test: qHTS Assay for Inhibitors and Substrates of Cytochrome P450 3A4 (AID 884; active = well fitted curve in the direction sought with a large enough effect; an effect the other way counts as inactive or inconclusive; also: nearly all actives have a fitted effect of over 50% in size; also: potency is read from the fitted curve at half-maximal effect)
Method in brief: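 Luminescent readout of luciferin produced by CYP3A4 (20 nM) dealkylation of Luciferin-PPXE, 25 uM (its KM). NADPH-driven reaction ran 60 min at RT after 10 min compound preincubation; data scaled to 57 uM ketoconazole as 100% inhibition.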

[18] = biological target: Ubiquitin carboxyl-terminal hydrolase 1 (Homo sapiens) (UniProt O94782); test: Inhibitors of USP1/UAF1: Pilot qHTS (AID 504865; active = well fitted curve in the direction sought with a large enough effect; an effect the other way counts as inactive or inconclusive;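 also: rhodamine fluorescence freed from ubiquitin-rhodamine substrate followed over time; top concentration of the series differs between compounds; % is scaled to controls: 0 for no effect and ±100 for the full control effect; nearly all actives have a fitted effect of over 35% in size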)
Chain of Ubiquitin carboxyl-terminal hydrolase 1 (Homo sapiens) (O94782 whole entry, looked up): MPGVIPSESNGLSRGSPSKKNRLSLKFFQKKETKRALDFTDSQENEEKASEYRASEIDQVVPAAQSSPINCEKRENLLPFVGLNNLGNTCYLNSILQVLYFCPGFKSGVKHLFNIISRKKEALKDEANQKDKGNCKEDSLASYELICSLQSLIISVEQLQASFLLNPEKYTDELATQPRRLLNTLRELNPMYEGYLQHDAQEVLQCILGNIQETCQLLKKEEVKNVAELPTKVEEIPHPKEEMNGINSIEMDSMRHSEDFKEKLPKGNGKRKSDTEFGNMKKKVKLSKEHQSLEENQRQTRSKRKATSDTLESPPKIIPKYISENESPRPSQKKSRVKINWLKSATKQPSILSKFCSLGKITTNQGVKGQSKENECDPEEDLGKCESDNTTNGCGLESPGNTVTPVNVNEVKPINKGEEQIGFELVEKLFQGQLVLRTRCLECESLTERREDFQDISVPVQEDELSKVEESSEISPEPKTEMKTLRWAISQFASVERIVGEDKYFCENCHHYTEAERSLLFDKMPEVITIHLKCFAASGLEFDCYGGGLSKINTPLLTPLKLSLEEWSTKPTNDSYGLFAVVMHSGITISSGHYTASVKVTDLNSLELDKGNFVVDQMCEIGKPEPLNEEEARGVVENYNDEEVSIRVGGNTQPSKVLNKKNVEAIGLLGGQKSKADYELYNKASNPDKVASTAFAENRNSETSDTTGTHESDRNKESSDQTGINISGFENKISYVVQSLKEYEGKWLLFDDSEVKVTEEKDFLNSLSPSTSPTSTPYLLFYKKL
Method in brief: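 Deubiquitinase activity followed as kinetic rhodamine fluorescence release from 150 nM Ub-Rho. 1 nM USP1/UAF1 with compound, after 15 min room-temperature preincubation, in HEPES pH 7.8 buffer containing TCEP, EDTA, BSA and Tween-20.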

[19] = measured here: cell count channel max response
[20] = measured here: lipid channel max response

c1cnc(N2CCCC3(CCNCC3)C2)nc1
19.3%: max response [8, 20]
inactive: Potency [1] > 20 µM | Potency [2] > 11.4 µM | outcome [3] | activity change, negative = inhibition [4] -26.8% | outcome [5] | Potency [6] > 46 µM | outcome [7] | activity change, negative = inhibition [8] 7.13%
9.32%: max response [8, 19]

O=C(O)CNCP(=O)(O)O
20.1%: max response [8, 20]
16.5%: max response [8, 19]
inactive: Potency [2] > 11.4 µM | outcome [3] | outcome [5] | Potency [9] > 46 µM | Potency [6] > 9.22 µM | activity change, negative = inhibition [7] 1.05% [at 11.4 µM] | Potency [10] | Potency [11] | Potency [12] | activity change, negative = inhibition [8] 2.6%

CN1CC[C@@]2(CCCN(C(=O)c3ccco3)C2)C1
19.3%: max response [8, 20]
inactive: Potency [2] > 11.4 µM | outcome [3] | Potency [13] | activity change, negative = inhibition [4] -15.5% | Potency [6] > 46 µM | outcome [7] | Potency [10] | activity change, negative = inhibition [8] 5.37%
10.7%: max response [8, 19]

O=C(c1ccco1)N1CCC[C@@]2(CCN(Cc3ccncc3)C2)C1
inactive: Potency [2] > 11.4 µM | outcome [3] | activity change, negative = inhibition [4] -1.52% | Potency [6] > 46 µM | outcome [7] | Potency [10] | Potency [15] | activity change, negative = inhibition [8] 3.05%
6.21%: max response [8, 19]
active: Potency [13] 3.98 µM | Potency [14] 3.16 µM | Potency [16] 2.51 µM
9.36%: max response [8, 20]

c1ccc(N=Nc2ccccc2)cc1
-21.5%: max response [8, 19]
inactive: outcome [7] | Potency [17] | Potency [11] | Potency [12] | activity change, negative = inhibition [8] -5.75% | Potency [18]
-24.4%: max response [8, 20]

CN1CC[C@@]2(CCCN(C(=O)c3ccncc3)C2)C1
inactive: Potency [1] > 20 µM | Potency [2] > 11.4 µM | outcome [3] | Potency [13] | Potency [6] > 46 µM | outcome [7] | activity change, negative = inhibition [8] 0.0036%
8.97%: max response [8, 20]
5.11%: max response [8, 19]

ClC1=C(Cl)C2(Cl)C3C(Cl)C=CC3C1(Cl)C2(Cl)Cl (configuration not stated)
18.4%: max response [8, 20]
inactive: Potency [15] | Potency [11] | Potency [12] | activity change, negative = inhibition [8] 4.59% | Potency [18]
11.3%: max response [8, 19]
active: Potency [17] 10 µM

O=C(Nc1cccc(F)c1)N1CCC2(CC1)CCN(C(=O)Oc1ccccc1)CC2
inactive: Potency [1] > 20 µM | Potency [2] > 11.4 µM | outcome [3] | Potency [13] | activity change, negative = inhibition [4] 12% | outcome [5] | Potency [6] > 46 µM | outcome [7] | Potency [10] | activity change, negative = inhibition [8] -7.04%
-28%: max response [8, 20]
-23.3%: max response [8, 19]
